Experimental data taken from PubChem BioAssay (Tox21).
Inconclusive results are not listed. Calls of active or inactive are those of the source. Unless noted, calls follow the shape of the full dose curve.

Assays:
[1] = Nuclear factor erythroid 2-related factor 2/antioxidant responsive element (Nrf2/ARE) small molecule agonists: qHTS cell viability counter screen in human keratinocytes (AID 1919968; active = well fitted curve in the direction sought with a large enough effect in the repeat runs; an effect the other way counts as inactive or inconclusive; also: nearly all actives have a fitted effect of over 55% in size; also: potency is read from the fitted curve at half-maximal effect)
Summary of the method: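 Stably transfected HaCaT (KeratinoSens), 1,500/well. Test agents in DMSO were applied for 23 h, 37 C/5% CO2. CellTiter-Fluor was incubated 1 h before the fluorescence read.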

[2] = biological target: KiSS-1 receptor (Homo sapiens) (UniProt Q969F8); test: Human kisspeptin (KISS1R) small molecule agonists, calcium flux assay in KISS1R-HEK293 cells (AID 1920064; active = well fitted curve in the direction sought with a large enough effect in the repeat runs; an effect the other way counts as inactive or inconclusive)
Chain of KiSS-1 receptor (Homo sapiens) (Q969F8 whole entry, looked up): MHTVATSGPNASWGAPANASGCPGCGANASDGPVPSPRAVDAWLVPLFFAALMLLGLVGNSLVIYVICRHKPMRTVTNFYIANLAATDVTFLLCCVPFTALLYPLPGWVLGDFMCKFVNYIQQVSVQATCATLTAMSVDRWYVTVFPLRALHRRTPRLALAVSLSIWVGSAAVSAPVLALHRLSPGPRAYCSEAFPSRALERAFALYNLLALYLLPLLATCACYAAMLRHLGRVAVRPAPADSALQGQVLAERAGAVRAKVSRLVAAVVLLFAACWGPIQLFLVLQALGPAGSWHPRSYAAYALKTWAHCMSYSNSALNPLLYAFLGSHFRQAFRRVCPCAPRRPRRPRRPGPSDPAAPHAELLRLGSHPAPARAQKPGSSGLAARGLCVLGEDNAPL
Summary of the method: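 After overnight (18 h) culture at 37 C/5% CO2, human KISS1R-HEK293 cells received calcium dye for 1 h, then test compound; emission at 540 nm (excitation 480 nm) was tracked for 3 min.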

[3] = G protein-coupled receptor (GPCR) small molecule agonists, calcium flux assay: HEK293 wild type cell line counter screen (AID 1920065)
Summary of the method: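 Following 18 h incubation at 37 C/5% CO2, plates got calcium dye for 1 h; compounds, ATP or DMSO were then pinned in and fluorescence followed kinetically (480/540 nm).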

[4] = p53 small molecule agonists, cell-based qHTS assay with rat liver microsomes (AID 1963578)
Summary of the method: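 p53RE-bla cells were exposed to compounds together with rat liver microsomes (0.5 mg/mL final) and NADPH (0.5 mg/mL final) for 16 h at 37 C, then read by LiveBLAzer beta-lactamase fluorescence after 2 h at room temperature.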

[5] = p53 small molecule agonists, cell-based qHTS assay with human liver microsomes: qHTS cell viability counter screen (AID 1963579); also: nearly all actives have a fitted effect of over 45% in size
Summary of the method: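 p53RE-bla cells (4,000/well) were pre-incubated 5 h at 37 C, then given compounds in DMSO plus human liver microsomes (0.5 mg/mL final) and NADPH (0.5 mg/mL final) for 16 h at 37 C. Viability was read by CellTiter-Glo luminescence.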

[6] = p53 small molecule agonists, cell-based qHTS assay with rat liver microsomes: qHTS cell viability counter screen (AID 1963580); also: nearly all actives have a fitted effect of over 45% in size
Summary of the method: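 Rat liver microsome (0.5 mg/mL final) and NADPH (0.5 mg/mL final) co-incubation with compounds for 16 h at 37 C on HCT-116 p53RE-bla cells; cytotoxicity taken from intracellular ATP luminescence.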

[7] = p53 small molecule agonists, cell-based qHTS assay: qHTS cell viability counter screen (AID 1963581); also: nearly all actives have a fitted effect of over 45% in size
Summary of the method: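 qHTS counter screen: 16 h compound exposure at 37 C of p53RE-bla HCT-116 cells (4,000 per well, seeded 5 h prior), cell viability by ATP luminescence.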

[8] = p53 small molecule agonists, cell-based qHTS assay (AID 1963582; active = well fitted activation curve with a large enough effect in the signal ratio in the repeat runs, not every such curve was filed as active; the % refers to the signal ratio; also: potency is read from the fitted curve at half-maximal effect)
Summary of the method: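 Measured: fluorescence from cleaved LiveBLAzer substrate. System: p53RE-bla cells, 16 h compound treatment at 37 C, 2 h substrate step at room temperature.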

[9] = biological target: 5-hydroxytryptamine receptor 2A (Homo sapiens) (UniProt P28223); test: 5-hydroxytryptamine receptor 2A (HTR2A) small molecule agonists, cell-based qHTS assay (AID 1963587); also: nearly all actives have a fitted effect of over 30% in size; also: potency is read from the fitted curve at half-maximal effect
Chain of 5-hydroxytryptamine receptor 2A (Homo sapiens) (P28223 whole entry, looked up): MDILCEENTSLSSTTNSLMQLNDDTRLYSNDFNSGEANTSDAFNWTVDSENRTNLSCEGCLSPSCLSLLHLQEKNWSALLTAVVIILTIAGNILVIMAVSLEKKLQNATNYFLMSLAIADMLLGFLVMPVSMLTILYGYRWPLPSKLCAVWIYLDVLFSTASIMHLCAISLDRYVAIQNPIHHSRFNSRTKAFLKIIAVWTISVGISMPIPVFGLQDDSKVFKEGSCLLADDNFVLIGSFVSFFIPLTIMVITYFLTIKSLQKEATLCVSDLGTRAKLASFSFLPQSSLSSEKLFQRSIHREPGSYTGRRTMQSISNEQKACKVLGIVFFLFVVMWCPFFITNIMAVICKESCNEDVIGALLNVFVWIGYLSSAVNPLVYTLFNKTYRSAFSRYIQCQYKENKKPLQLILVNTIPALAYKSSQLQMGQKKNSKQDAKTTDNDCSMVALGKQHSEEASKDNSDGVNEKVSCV
Summary of the method: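 Kinetic calcium-flux fluorescence (2 min, 1 sec intervals) after compound addition in agonist mode. HTR2A-CHO cells were cultured 18 h, then dye-loaded 1 h at 37 C.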

[10] = biological target: Muscarinic acetylcholine receptor M1 (Homo sapiens) (UniProt P11229); test: Cholinergic receptor muscarinic 1 (CHRM1) small molecule antagonists, cell-based qHTS assay (AID 1963588); also: nearly all actives have a fitted effect of over 40% in size; also: potency is read from the fitted curve at half-maximal effect
Chain of Muscarinic acetylcholine receptor M1 (Homo sapiens) (P11229 whole entry, looked up): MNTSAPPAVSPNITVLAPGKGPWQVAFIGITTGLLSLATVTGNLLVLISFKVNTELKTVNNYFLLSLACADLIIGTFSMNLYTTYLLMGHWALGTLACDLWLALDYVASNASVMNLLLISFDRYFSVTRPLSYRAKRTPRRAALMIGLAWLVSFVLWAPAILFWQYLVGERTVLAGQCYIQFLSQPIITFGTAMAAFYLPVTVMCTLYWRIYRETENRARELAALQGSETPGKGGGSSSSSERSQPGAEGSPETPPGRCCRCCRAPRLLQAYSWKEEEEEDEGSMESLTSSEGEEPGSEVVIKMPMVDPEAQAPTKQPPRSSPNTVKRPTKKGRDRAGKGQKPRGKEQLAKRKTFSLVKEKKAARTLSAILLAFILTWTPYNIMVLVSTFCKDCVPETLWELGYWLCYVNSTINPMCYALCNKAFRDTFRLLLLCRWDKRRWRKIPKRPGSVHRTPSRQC
Summary of the method: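 Compounds were tested at 15 concentrations in three independent runs. Dye-loaded CHRM1-CHO cells were exposed 5 min at room temperature before stimulation by acetylcholine added at 50nM. Intracellular calcium was read kinetically on FDSS for 3 min.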

[11] = biological target: Muscarinic acetylcholine receptor M1 (Homo sapiens) (UniProt P11229); test: Cholinergic receptor muscarinic 1 (CHRM1) small molecule agonists, cell-based qHTS assay (AID 1963589); also: nearly all actives have a fitted effect of over 35% in size
Summary of the method: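 Kinetic fluorescence (1 s intervals) of calcium-sensitive dye in human M1 CHO cells after compound addition; cells pre-incubated 18 h at 37 C/5% CO2 and dye-loaded 1 h.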

[12] = biological target: Beta-2 adrenergic receptor (Homo sapiens) (UniProt P07550); test: Adrenergic beta2 receptor (ADRB2) small molecule antagonists, cell-based qHTS assay (AID 1963592); also: series mostly up to about 92 µM; nearly all actives have a fitted effect of over 50% in size
Chain of Beta-2 adrenergic receptor (Homo sapiens) (P07550 whole entry, looked up): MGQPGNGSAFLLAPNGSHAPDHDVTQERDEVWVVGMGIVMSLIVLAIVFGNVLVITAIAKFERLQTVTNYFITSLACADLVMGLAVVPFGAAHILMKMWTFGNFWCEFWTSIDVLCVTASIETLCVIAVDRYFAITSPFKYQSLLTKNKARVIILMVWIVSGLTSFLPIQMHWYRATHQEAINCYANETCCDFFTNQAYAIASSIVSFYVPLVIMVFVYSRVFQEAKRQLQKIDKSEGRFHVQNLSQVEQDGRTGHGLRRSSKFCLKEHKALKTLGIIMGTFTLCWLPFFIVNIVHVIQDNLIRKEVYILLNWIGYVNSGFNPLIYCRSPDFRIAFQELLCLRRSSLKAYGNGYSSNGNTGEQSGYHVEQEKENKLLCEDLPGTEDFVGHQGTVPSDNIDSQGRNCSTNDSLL
Summary of the method: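 Assay format: CHO-ADRB2 cells, 18-20hr seeding at 37C/5% CO2, then compound plus 1nM isoproterenol agonist mix for 0.5hr RT. Homogeneous time-resolved fluorescence cAMP detection after 1hr, expressed as 665/615 nm ratio.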

[13] = biological target: D(2) dopamine receptor (Homo sapiens) (UniProt P14416); test: Dopamine D2 receptor (DRD2) small molecule agonists, cell-based qHTS assay (AID 1963594); also: nearly all actives have a fitted effect of over 35% in size; also: potency is read from the fitted curve at half-maximal effect
Chain of D(2) dopamine receptor (Homo sapiens) (P14416 whole entry, looked up): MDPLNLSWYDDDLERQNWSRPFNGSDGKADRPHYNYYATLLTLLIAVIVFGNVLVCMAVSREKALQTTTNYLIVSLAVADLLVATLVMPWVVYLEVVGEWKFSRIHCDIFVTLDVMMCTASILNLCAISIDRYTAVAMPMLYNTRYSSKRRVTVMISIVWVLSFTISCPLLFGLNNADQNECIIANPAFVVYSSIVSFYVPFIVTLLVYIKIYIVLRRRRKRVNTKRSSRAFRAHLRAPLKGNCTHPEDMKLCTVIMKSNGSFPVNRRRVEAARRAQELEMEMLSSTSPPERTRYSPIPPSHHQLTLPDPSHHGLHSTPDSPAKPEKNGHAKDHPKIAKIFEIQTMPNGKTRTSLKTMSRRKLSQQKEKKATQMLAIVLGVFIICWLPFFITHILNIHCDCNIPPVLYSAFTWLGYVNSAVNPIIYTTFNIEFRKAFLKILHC
Summary of the method: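 cAMP accumulation in DRD2-HEK293 cells measured by HTRF after 1 h detection; compounds added 10 min before NKH477 (200nM […]) forskolin-analogue stimulation, 30 min at room temperature, with Ro20-1724 present at 0.1 mM final.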

[14] = biological target: D(2) dopamine receptor (Homo sapiens) (UniProt P14416); test: Dopamine D2 receptor (DRD2) small molecule antagonists, cell-based qHTS assay (AID 1963595; active = well fitted inhibition curve with a large enough effect in the signal ratio in the repeat runs, with a control signal flat; the % refers to the signal ratio)
Summary of the method: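 Readout: HTRF cAMP, cAMP-d2 competing with cellular cAMP for anti-cAMP cryptate, read after 1 h. Cells: DRD2-HEK293. Conditions: 0.1 mM Ro20-1724, 12 nM quinpirole, 200 nM NKH477, 30 min RT.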

[15] = biological target: 5-hydroxytryptamine receptor 2A (Homo sapiens) (UniProt P28223); test: 5-hydroxytryptamine receptor 2A (HTR2A) small molecule antagonists, cell-based qHTS assay (AID 1963586); also: nearly all actives have a fitted effect of over 45% in size; also: potency is read from the fitted curve at half-maximal effect
Summary of the method: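 CHO cells stably expressing human HTR2A were plated for 18 h at 37 C, then loaded with calcium dye for 1 h. Compounds were preincubated 5 min at room temperature before DOI (4 nM solution) was added. Kinetic fluorescence was read for 3 min.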

[16] = cAMP Responsive Elements (CRE) small molecule agonists, cell-based qHTS assay (AID 1963590)
Summary of the method: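 Test agents in DMSO were incubated 3 h at 37 C/5% CO2 with CRE-bla HEK 293T cells seeded 18 h earlier; LiveBLAzer B/G FRET substrate was added and read after 2 h at room temperature.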

[17] = cAMP Responsive Elements (CRE) small molecule antagonists, cell-based qHTS assay (AID 1963591; active = well fitted inhibition curve with a large enough effect in the signal ratio in the repeat runs, not every such curve was filed as active; the % refers to the signal ratio)
Summary of the method: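 Reporter line CRE-bla HEK 293T in dialyzed-FBS DMEM; cells preincubated 18 h, treated 3 h with compound plus NKH477 (0.25 uM final); LiveBLAzer FRET, 2 h RT.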

[18] = biological target: Beta-2 adrenergic receptor (Homo sapiens) (UniProt P07550); test: Adrenergic beta2 receptor (ADRB2) small molecule agonists, cell-based qHTS assay (AID 1963593);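 also: CHO cells stably overexpressing human ADRB2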
Summary of the method: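 CHO cells stably over-expressing ADRB2 were plated overnight at 37C, then dosed with compounds plus a stimulation mix containing 100uM IBMX and 25uM Ro-20-1724 for 0.5hr at room temperature. cAMP was measured by HTRF competition, 1hr.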

[19] = p53 small molecule agonists, cell-based qHTS assay with human liver microsomes (AID 1963577)
Summary of the method: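 p53RE-bla reporter cells were pre-incubated 5 h at 37 C, then treated with compounds plus human liver microsomes (0.5 mg/mL final) and NADPH (0.5 mg/mL final) for 16 h at 37 C. Beta-lactamase activity was read by LiveBLAzer fluorescence after 2 h at room temperature.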
% is scaled to controls: 0 for no effect and ±100 for the full control effect.

O=C(NOCC1CC1)c1ccc(F)c(F)c1Nc1ccc(I)cc1Cl
active: Potency [1] 29.8 µM | Potency [8] 19.9 µM
inactive: Potency [2] | Potency [3] | Potency [4] | Potency [5] | Potency [6] | Potency [7] | Potency [9] | Potency [10] | Potency [11] | Potency [12] | Potency [13] | Potency [14]

c1cnc(N2CCN(Cc3ccc4c(c3)OCO4)CC2)nc1
inactive: Potency [1] | Potency [2] | Potency [3] | Potency [4] | Potency [6] | Potency [7] | Potency [8] | Potency [15] | Potency [9] | Potency [10] | Potency [11] | Potency [16] | Potency [17] | Potency [12] | Potency [14]

O=C1[C@@H]2[C@H]3CC[C@H](C3)[C@@H]2C(=O)N1CCCCN1CCN(c2ncccn2)CC1
inactive: Potency [1] | Potency [2] | Potency [3] | Potency [5] | Potency [6] | Potency [7] | Potency [9] | Potency [10] | Potency [11] | Potency [16] | Potency [17] | Potency [12] | Potency [18]
active: Potency [13] 0.0944 µM

COC(=O)[C@]1(C)CCC[C@@]2(C)[C@H]1CC=C1C=C(C(C)C)CC[C@@H]12
inactive: Potency [1] | Potency [2] | Potency [3] | Potency [19] | Potency [4] | Potency [5] | Potency [6] | Potency [7] | Potency [8] | Potency [15] | Potency [9] | Potency [10] | Potency [11] | Potency [16] | Potency [12] | Potency [18] | Potency [13] | Potency [14]

CC1(COc2ccc(CC3SC(=O)NC3=O)cc2)CCCCC1 (stereo unspecified)
inactive: Potency [1] | Potency [2] | Potency [3] | Potency [19] | Potency [4] | Potency [6] | Potency [7] | Potency [8] | Potency [12] | Potency [14]

c1ccc2c(c1)ccc1c3ccccc3ccc21
inactive: Potency [1] | Potency [2] | Potency [19] | Potency [4] | Potency [5] | Potency [7] | Potency [8] | Potency [15] | Potency [9] | Potency [10] | Potency [11] | Potency [16] | Potency [17] | Potency [12] | Potency [13] | Potency [14]

OC(CN1CCC(Cc2ccc(F)cc2)CC1)c1ccc(Cl)cc1 (stereo unspecified)
active: Potency [1] 29.8 µM | Potency [15] 1.63 µM
inactive: Potency [2] | Potency [3] | Potency [19] | Potency [4] | Potency [5] | Potency [6] | Potency [7] | Potency [11] | Potency [16] | Potency [17] | Potency [13] | Potency [14]

CCOC(=O)C(C)Oc1ccc(Oc2nc3ccc(Cl)cc3o2)cc1 (stereo unspecified)
inactive: Potency [1] | Potency [2] | Potency [3] | Potency [19] | Potency [4] | Potency [6] | Potency [7] | Potency [8] | Potency [15] | Potency [9] | Potency [11] | Potency [17] | Potency [12] | Potency [18] | Potency [13] | Potency [14]

C[C@]12CCC(=O)C=C1C=C[C@@H]1[C@@H]2CC[C@@]2(C)[C@H]1CC[C@@]21CCC(=O)O1
inactive: Potency [1] | Potency [2] | Potency [3] | Potency [19] | Potency [4] | Potency [5] | Potency [6] | Potency [7] | Potency [8] | Potency [15] | Potency [9] | Potency [11] | Potency [18] | Potency [14]

CCCCCCCCCCOC(=O)c1ccccc1C(=O)OCCCCCCCC
inactive: Potency [1] | Potency [2] | Potency [3] | Potency [19] | Potency [4] | Potency [5] | Potency [6] | Potency [7] | Potency [8] | Potency [15] | Potency [10] | Potency [11] | Potency [16] | Potency [17] | Potency [12] | Potency [13] | Potency [14]

CC1=C(C/C=C(\C)CCC[C@H](C)CCC[C@H](C)CCCC(C)C)C(=O)c2ccccc2C1=O
inactive: Potency [1] | Potency [2] | Potency [3] | Potency [4] | Potency [5] | Potency [6] | Potency [7] | Potency [8] | Potency [15] | Potency [9] | Potency [10] | Potency [11] | Potency [17] | Potency [12] | Potency [13] | Potency [14]

CCOC(=O)C1=C[C@]2(CC)CCCN3CCc4c(n1c1ccccc41)[C@@H]32
inactive: Potency [1] | Potency [2] | Potency [3] | Potency [19] | Potency [4] | Potency [5] | Potency [6] | Potency [10] | Potency [11] | Potency [16] | Potency [12] | Potency [18] | Potency [14]
active: Potency [9] 23.9 µM

CCCCc1cc2ccccc2c(OCCN(C)C)n1
inactive: Potency [1] | Potency [2] | Potency [3] | Potency [19] | Potency [4] | Potency [5] | Potency [6] | Potency [8] | Potency [15] | Potency [9] | Potency [11] | Potency [16] | Potency [17] | Potency [13] | Potency [14]

NC(Cc1ccc(F)cc1)C(=O)O (stereo unspecified)
inactive: activity change, negative = cytotoxicity [1] 2.68% [at 8.39 µM] | activation [2] 2.03% [at 6.97 µM] | activation [3] -0.478% [at 5.23 µM] | activation [4] 1.09% [at 5.99 µM] | activity change, negative = cytotoxicity [5] 3.36% [at 5.99 µM] | activity change, negative = cytotoxicity [7] -3.36% [at 5.99 µM] | activation [8] 1.84% [at 5.99 µM] | activation [16] -1.9% [at 8.39 µM] | activity change, negative = inhibition [17] -1.08% [at 8.39 µM] | activity change, negative = inhibition [12] -3.88% [at 8.39 µM] | activation [18] -31.2% [at 8.39 µM] | activation [13] 1.24% [at 8.39 µM] | activity change, negative = inhibition [14] 11.6% [at 8.38 µM]

OC(C#CCN1CCCC1)(c1ccccc1)c1ccccc1
inactive: Potency [1] | Potency [2] | Potency [3] | Potency [5] | Potency [6] | Potency [7] | Potency [15] | Potency [9] | Potency [11] | Potency [16] | Potency [17] | Potency [12] | Potency [14]
active: Potency [10] 0.0065 µM

CCN1CCOCC1
inactive: Potency [1] | Potency [2] | Potency [19] | Potency [4] | Potency [5] | Potency [6] | Potency [8] | Potency [15] | Potency [9] | Potency [10] | Potency [11] | Potency [16] | Potency [17] | Potency [12] | Potency [18] | Potency [14]
